According to PubChem BioAssay (Tox21):
Results filed as inconclusive are left out. A call without a number means that no potency is given here. Activity calls are given as the source filed them. Calls follow the shape of the dose curve; as a rule, active = well fitted cell-killing curve with a large enough effect in the repeat runs; inconclusive = weak or mixed curves, or effect the other way; inactive = flat fitted curve, though single readings scatter.
Potency is read from the fitted curve at half-maximal effect.

Assay: qHTS assay to identify small molecule antagonists of the androgen receptor (AR) signaling pathway using the MDA cell line - cell viability counter screen (AID 743041; also: nearly all actives have a fitted effect of over 45% in size)
Details: MDA-kb2 viability, CellTiter-Fluor, 16 h, cells co-treated with R1881 androgen agonist; series mostly up to 70.3 µM
Source text: National Center for Advancing Translational Sciences [NCATS]
NIH Chemical Genomics Center [NCGC]
U.S. Environmental Protection Agency [EPA]
National Institutes of Environmental Health Sciences [NIEHS]
National Toxicology Program [NTP]
U.S. Food and Drug Administration [FDA]
Androgen receptor (AR), a nuclear hormone receptor, plays a critical role in AR-dependent prostate cancer and other androgen related diseases. Endocrine disrupting chemicals (EDCs) and their interactions with steroid hormone receptors like AR may cause disruption of normal endocrine function as well as interfere with metabolic homeostasis, reproduction, developmental and behavioral functions. To identify the compounds that inhibit AR signaling, MDA-kb2 AR-luc cell line (from ATCC, deposited by Wilson et al.) was used to screen the Tox21 10K compound library. MDA-kb2 AR-luc cell line is human breast carcinoma cell line that was stably transfected with a luciferase reporter gene under control of the MMTV promoter containing response elements for both androgen receptor (AR) and glucocorticoid receptor (GR). The cytotoxicity of the Tox21 compound library against the MDA-kb2 AR-luc cell line was tested in parallel by measuring the cell viability using CellTiter-Fluor assay (Promega, Madison, WI) in the same wells.
Tox21 Assay Protocol Summary:
MDA-kb2 AR-luc cells were dispensed at 3,000 cells/4 uL/well of culture medium into white wall/solid-bottom 1536-well plates using a Multidrop Combi (ThermoFisher Scientific, Waltham, MA) dispenser. After the assay plates were incubated at a 37C and 0% CO2 for 5 hr, 23 nL of compounds dissolved in DMSO, positive controls or DMSO only was transferred to the assay plate by a Pintool station (Kalypsys, San Diego, CA), followed by addition of 1 uL of agonist (R1881) in culture medium using a Bioraptr Flying Reagent Dispenser (FRD) workstation (Beckman Coulter, Indianapolis, IN, USA). The plates were incubated at a 37C and 0% CO2 for 16 h. After 15.5 h incubation, 1uL of CellTiter-Fluor reagent (Promega) was added using a Bioraptr FRD to each plate for measuring cytotoxicity. The fluorescence intensity was quantified on a ViewLux plate reader (PerkinElmer, Shelton, CT) following 30 min incubation at 37C and 0% CO2.
With `CCCCCCCC/C=C\CCCCCCCCOCCO` the Potency was 14.1 µM (active).
In the case of `CCOC(=O)O[C@H](C)OC(=O)c1ccc2c(c1)cc(C(=O)NC1CCN(C(C)C)CC1)n2Cc1cc(-c2ccc(Cl)s2)on1`, the Potency is reported as 57.1 µM (active).
For `CCCCCCCCOC(=O)c1ccc(O)cc1`, the Potency was “inactive”.
In the case of `CCCCCCCCCCCCCCCS(=O)(=O)Oc1ccccc1`, the Potency is reported as “inactive”.
In the case of `CSc1ccc(/C=C2/C(C)=C(CC(=O)O)c3cc(F)ccc32)cc1`, the Potency is reported as “inactive”.
With `Clc1ccc2cc3ccccc3cc2c1` the Potency was “inactive”.
With `O=C(OC[C@H]1O[C@@H](OC(=O)c2cc(O)c(O)c(OC(=O)c3cc(O)c(O)c(O)c3)c2)[C@H](OC(=O)c2cc(O)c(O)c(OC(=O)c3cc(O)c(O)c(O)c3)c2)[C@@H](OC(=O)c2cc(O)c(O)c(OC(=O)c3cc(O)c(O)c(O)c3)c2)[C@@H]1OC(=O)c1cc(O)c(O)c(OC(=O)c2cc(O)c(O)c(O)c2)c1)c1cc(O)c(O)c(OC(=O)c2cc(O)c(O)c(O)c2)c1` the Potency was 22.1 µM (active).
With `C/C=C(\C)C(=O)OCc1ccccc1` the Potency was “inactive”.
For `C[C@@H](NCCCc1cccc(C(F)(F)F)c1)c1cccc2ccccc12`, the Potency was “inactive”.
For `Cc1ccc(O)c2ncccc12`, the Potency was 18.8 µM (active).
In the case of `Fc1ccc(C(c2ccc(F)cc2)N2CCN(C/C=C/c3ccccc3)CC2)cc1`, the Potency is reported as “inactive”.
In the case of `CC/C(=C(\c1ccc(O)cc1)c1ccc(OCCN(C)C)cc1)c1ccccc1`, the Potency is reported as “inactive”.
For `CC(=O)OCC(C)OC(C)=O` (stereo not given), the Potency was “inactive”.
With `CC1=C(C(=O)OC(C)C)C(c2cccc([N+](=O)[O-])c2)C(C(=O)OC2CN(C(c3ccccc3)c3ccccc3)C2)=C(N)N1` (stereo not given) the Potency was “inactive”.
With `CC(C)=CCOc1ccc(/C=C/C(=O)c2ccc(OCC=C(C)C)cc2OCC(=O)O)cc1` the Potency was “inactive”.
In the case of `S=c1[nH]c2ccccc2s1`, the Potency is reported as “inactive”.
In the case of `O=C1c2c(O)ccc(Nc3ccc(CCO)cc3)c2C(=O)c2c([N+](=O)[O-])ccc(O)c21`, the Potency is reported as “inactive”.
With `Clc1ccc2n[nH]nc2c1` the Potency was “inactive”.
For `O=[N+]([O-])c1cc([N+](=O)[O-])c2ccc(S(=O)(=O)O)cc2c1O`, the Potency was 27.1 µM (active).
With `O=C(O)c1c(Cl)cccc1Cl` the Potency was “inactive”.
For `CCCCCCCCCCCCCCCCCC[N+](C)(C)Cc1ccccc1`, the Potency was 17.4 µM (active).
With `O=c1cc(-c2ccc(O)cc2)oc2cc(O)cc(O)c12` the Potency was “inactive”.
In the case of `Oc1c(Cl)cc(Cl)c2cccnc12`, the Potency is reported as 11.1 µM (active).
In the case of `CC(C)(C)c1ccc(C(=O)CCCN2CCC(OC(c3ccccc3)c3ccccc3)CC2)cc1`, the Potency is reported as “inactive”.
With `Cc1c(C)c2c(c(C)c1OC(=O)CCC(=O)O)CC[C@@](C)(CCC[C@H](C)CCC[C@H](C)CCCC(C)C)O2` the Potency was “inactive”.
In the case of `CSc1ccc(C(=O)c2[nH]c(=O)[nH]c2C)cc1`, the Potency is reported as “inactive”.
With `O=C(NOCC1CC1)c1ccc(F)c(F)c1Nc1ccc(I)cc1Cl` the Potency was “inactive”.
With `CCCCCCCCCCCCCCCC(=O)OC[C@H](O)[C@H]1OC(=O)C(O)=C1O` the Potency was “inactive”.
In the case of `CCCN(CCC)c1c([N+](=O)[O-])cc(C(F)(F)F)c(N)c1[N+](=O)[O-]`, the Potency is reported as 60.9 µM (active).
With `CCCCC(CC)COP(=O)(O)OCC(CC)CCCC` (stereo not given) the Potency was “inactive”.
In the case of `C[n+]1ccn(Cc2ccccc2)c1`, the Potency is reported as “inactive”.
With `Clc1ccccc1C(c1ccccc1)(c1ccccc1)n1ccnc1` the Potency was “inactive”.
In the case of `Cc1cc(N)c(S(=O)(=O)O)cc1Cl`, the Potency is reported as “inactive”.
With `CC(C)(C)CC(C)(C)c1ccc(O)c(Cc2ccc(Cl)cc2Cl)c1` the Potency was “inactive”.
With `Oc1cc2ccccc2c2ccccc12` the Potency was 27.3 µM (active).
With `Cc1[nH]cnc1C[C@H]1CCc2c(C)c3ccccc3n2C1=O` the Potency was “inactive”.
In the case of `Nc1ccc(N)c2ccccc12`, the Potency is reported as 43.2 µM (active).
With `C=CC(=O)OCC(CO)(COCC(COC(=O)C=C)(COC(=O)C=C)COC(=O)C=C)COC(=O)C=C` the Potency was 1.2 µM (active).
With `CC(NN)c1ccccc1` (stereo not given) the Potency was “inactive”.
For `ON=C1CCCC1`, the Potency was “inactive”.
